Assay outcomes as filed in PubChem BioAssay.
Most compounds without a hit are left out; they make up all but 6.7% or so of the library.
Pf Dd2 inh – inhibitors of Plasmodium falciparum Dd2 growth; 94,000 tested, 2.3% active; activity change, % at 10 µM; P. falciparum Dd2 growth, SYBR Green, 72 h; stronger effect = lower value; AID 1159554; in the data active means activity change below about -80%; inconclusive means no clear call, values can overlap the other calls
C diff growth – C. difficile growth inhibition | Clostridium difficile clinical isolate growth, OD600, 24 h; stronger effect = lower value | growth activity, negative = inhibition, % at 16 µg/mL (by protocol) | AID 1259249 | 86,000 tested, 0.25% active;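 active means mean growth activity at or below -80% and every replicate also at or below -80%; inconclusive means mean at or below -80% but some replicate above -80%; inactive means mean growth activity above -80%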
T cruzi growth-1 – inhibitors of T. cruzi proliferation; T. cruzi beta-gal in NIH3T3, GalScreen luminescence, 90 h; inhibition, % at 8.34 µM; 77,000 tested, 5.9% active;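 active means mean inhibition above about 93%, with at least 55% of replicates each passing it, limit read from the data, passing the limit was not always enough; inconclusive means only one of those two conditions holds; inactive means neither condition holds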
T cruzi growth-2 – Trypanosoma cruzi proliferation inhibition. 5,600 tested, 72% active. T. cruzi beta-gal in NIH3T3, GalScreen luminescence, 90 h. inhibition, % at 8.35 µM. shares compounds with T cruzi growth-1;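 active means mean replicate inhibition above about 95% and at least 55% of replicates individually reaching it, limit read from the data; inconclusive means only one of the two criteria is met; inactive means neither criterion is met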
T cruzi growth-3 – inhibitors of T. cruzi proliferation | shares compounds with T cruzi growth-1 | T. cruzi beta-gal in NIH3T3, GalScreen luminescence, 90 h | inhibition, % at 2.09 µM | 5,600 tested, 21% active | AID 651740;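 active means mean inhibition above about 95%, with at least 55% of replicates also reaching it, limit read from the data; inconclusive means meets just one of the two conditions; inactive means meets neither condition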
3T3 cytotox – kills mouse NIH/3T3 fibroblasts; shares compounds with T cruzi growth-1; NIH/3T3 viability, CellTiter-Glo ATP luminescence, 90 h; cytotoxicity (signal decrease), % at 8.35 µM; 5,600 tested, 14% active;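 active means mean signal decrease across replicates above about 35% based on untreated-well scatter, with enough replicates individually passing, limit read from the data; inconclusive means no rule stated though some were filed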
NIH3T3 tox 2 – cytotoxicity in mouse NIH/3T3 fibroblasts | shares compounds with T cruzi growth-1 | NIH/3T3 viability, CellTiter-Glo ATP luminescence, 90 h | inhibition, % at 24.9 µM | 5,600 tested, 56% active;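 active means mean loss of cell viability signal at or above a set limit, and enough replicates individually reaching it; inconclusive means meets only the mean limit or only the replicate share; inactive means meets neither condition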
A number is an active result; – = inactive; ? = inconclusive; · = no result shown; ! = a repeat was not active.

SMILES	Pf Dd2 inh	C diff growth	T cruzi growth-1	T cruzi growth-2	T cruzi growth-3	3T3 cytotox	NIH3T3 tox 2
C[C@@H]1CCCCO[C@H](CN(C)C(=O)CCCN(C)C)[C@H](C)CN([C@@H](C)CO)C(=O)c2cc(NC(=O)C3CCCCC3)ccc2O1	–	–	–	·	·	·	·
CCNC(=O)c1cc2c(c(-c3cccc(-c4ccncc4)c3)n1)[C@H](CCO)N(S(=O)(=O)CC)C2	–	–	·	·	·	·	·
COc1ccc(CN(C)C[C@H]2OCCCC[C@H](C)Oc3ccc(NS(=O)(=O)c4ccc(F)cc4)cc3C(=O)N([C@H](C)CO)C[C@@H]2C)cc1	–	–	–	·	·	·	·
C[C@H]1CN([C@@H](C)CO)C(=O)c2cccc(NC(=O)Nc3ccc(F)cc3)c2O[C@@H]1CN(C)Cc1ccc(Oc2ccccc2)cc1	–	·	?	103	–	–	37
O=C(C[C@@H]1CC[C@@H]2[C@H](COC[C@@H](O)CN2C(=O)Nc2ccc(C(F)(F)F)cc2)O1)NC1Cc2ccccc2C1	–	-100!	112	96	–	–	105
C[C@H](CO)N1C[C@H](C)[C@H](CN(C)C(=O)Nc2cccc3ccccc23)Oc2ncc(-c3cccc(C(F)(F)F)c3)cc2C1=O	–	·	107	100	–	44	104
COc1ccc(CNC(=O)C[C@H]2CC[C@@H]3[C@@H](COc4ccc(NC(C)=O)cc4C(=O)N3C)O2)cc1	–	–	–	·	·	·	·
O=C(C[C@H]1CC[C@@H]2[C@H](COC[C@@H](O)CN2C(=O)Nc2ccccc2)O1)NCc1ccncn1	·	–	–	·	·	·	·
CC(C)NC(=O)Nc1cccc2c1O[C@@H](CN(C)Cc1ccc(C(=O)O)cc1)[C@H](C)CN([C@H](C)CO)C2=O	–	–	·	·	·	·	·
Cc1ccc(S(=O)(=O)Nc2ccc3c(c2)C(=O)N(C)[C@@H]2CC[C@H](CC(=O)O)O[C@H]2CO3)cc1	–	–	–	·	·	·	·
C[C@@H]1CCCCO[C@H](CN(C)S(=O)(=O)c2ccc(Cl)cc2)[C@H](C)CN([C@@H](C)CO)C(=O)c2cc(NC(=O)Nc3ccccc3)ccc2O1	?	·	–	·	·	·	·
CN1CCN(C(=O)C[C@H]2CC[C@@H]3[C@@H](COc4ccc(NC(=O)C5CCC5)cc4C(=O)N3C)O2)CC1	–	–	·	·	·	·	·
COc1ccc(S(=O)(=O)N(C)C[C@H]2Oc3ccc(NC(=O)CCCCCC(=O)Nc4ccccc4N)cc3C(=O)N([C@@H](C)CO)C[C@@H]2C)cc1	–	–	·	·	·	·	·
O=C(C1CC1)N1CC(=O)N2[C@H](C1)[C@H](c1ccc(Br)cc1)[C@@H]2CO	–	–	·	·	·	·	·
CC(C)NC(=O)N1CCCCN2[C@@H](CO)[C@H](c3ccc(C#CC4CC4)cc3)[C@@H]2C1	–	–	?	–	–	–	–
CCCNC(=O)N1[C@H](C#N)[C@H](c2ccc(-c3cccc(OC)c3)cc2)[C@@H]1CO	?	–	99	–	112	–	40
C[C@H](CO)N1C[C@H](C)[C@@H](CN(C)Cc2ccc(Cl)c(Cl)c2)OCCCC[C@H](C)Oc2ccc(NC(=O)CCC(F)(F)F)cc2C1=O	–	–	–	·	·	·	·
CC(C)NC(=O)Nc1ccc2c(c1)C(=O)N([C@H](C)CO)C[C@@H](C)[C@H](CN(C)CC1CCCCC1)OCCCC[C@H](C)O2	–	·	–	·	·	·	·
CO[C@H]1CN(C)C(=O)c2ccc(NS(=O)(=O)c3ccc(Cl)cc3)cc2OC[C@H](C)NC[C@@H]1C	–	–	·	·	·	·	·
COc1ccc(NC(=O)N(C)C[C@@H]2OCCCC[C@H](C)Oc3ccc(NC(=O)Nc4ccc5c(c4)OCO5)cc3C(=O)N([C@@H](C)CO)C[C@@H]2C)cc1	–	–	–	·	·	·	·
COc1ccc(S(=O)(=O)N2CCC3(CC2)CN(C(=O)c2cccnc2)[C@H](CO)c2c3c3ccc(OC)cc3n2C)cc1	–	–	·	·	·	·	·
C[C@H]1CN([C@@H](C)CO)S(=O)(=O)c2ccc(C#Cc3ccccc3)cc2O[C@@H]1CN(C)C(=O)Nc1ccccc1	–	–	119	102	–	–	40
C/C=C/c1ccc2c(c1)O[C@H](CN(C)Cc1cccnc1)[C@@H](C)CN([C@@H](C)CO)S2(=O)=O	–	–	114	103	105	–	54
Cc1noc(C)c1S(=O)(=O)Nc1ccc2c(c1)C(=O)N([C@@H](C)CO)C[C@@H](C)[C@@H](CN(C)Cc1ccc(C(=O)Nc3ccccc3N)cc1)O2	–	·	?	100	–	–	33
O=C(C1CCCC1)N1C[C@@H]2N[C@H](C1)C2c1ccc(-c2ccncc2)cc1 (some centres not stated)	–	–	·	·	·	·	·
SMILES	Pf Dd2 inh	C diff growth	T cruzi growth-1	T cruzi growth-2	T cruzi growth-3	3T3 cytotox	NIH3T3 tox 2
C/C=C/c1ccc([C@@H]2[C@H](CO)N(C(=O)CC)C23CN(S(C)(=O)=O)C3)cc1	–	–	·	·	·	·	·
COc1ccc(CN(C)C[C@@H]2OCCCC[C@@H](C)Oc3ccc(NC(=O)C4CCCCC4)cc3C(=O)N([C@@H](C)CO)C[C@H]2C)cc1	–	·	–	·	·	·	·
CC1C=NC(S(=O)(=O)N2CC[C@@H]3[C@H]2c2cc(-c4ccccc4)ccc2N(C)[C@H]3CO)=N1 (some centres not stated)	–	–	?	101	–	–	–
COCC(=O)NC[C@@H]1N[C@@H](CO)[C@H]1c1ccc(C2=CCCC2)cc1	–	–	–	·	·	·	·
CC(=O)N(C)C[C@H]1Oc2cc(C#Cc3ccccn3)ccc2S(=O)(=O)N([C@@H](C)CO)C[C@H]1C	–	–	–	·	·	·	·
Cc1ccc(S(=O)(=O)N(C)C[C@H]2OCCCC[C@H](C)Oc3ccc(NS(=O)(=O)c4ccc(Cl)cc4)cc3C(=O)N([C@H](C)CO)C[C@H]2C)cc1	–	–	108	97	109	–	?
CN(C)C(=O)c1ccc(-c2ccc([C@@H]3[C@H](CO)N4CCCCN(C(=O)C5CCCC5)C[C@@H]34)cc2)cc1	–	–	100.0	–	–	–	–
N#C[C@H]1[C@@H](c2ccc(-c3cccnc3)cc2)[C@@H](CO)N1C(=O)Nc1ccc(F)cc1	–	–	105	108	–	–	–
CCCC(=O)Nc1ccc2c(c1)C(=O)N(C)[C@H]1CC[C@H](CC(=O)NCCN3CCCCC3)O[C@H]1CO2	–	–	–	·	·	·	·
CO[C@@H]1CN(C)C(=O)c2cc(NC(=O)C3CC3)ccc2OC[C@H](C)N(C(=O)C2CCOCC2)C[C@@H]1C	–	–	–	·	·	·	·
COc1ccc(NC(=O)N(C)C[C@@H]2OCCCC[C@@H](C)Oc3ccc(NC(=O)Nc4ccc5c(c4)OCO5)cc3C(=O)N([C@H](C)CO)C[C@H]2C)cc1	–	–	–	·	·	·	·
COc1ccc(S(=O)(=O)N(C)C[C@H]2OCCCC[C@@H](C)Oc3ccc(NS(=O)(=O)c4ccccc4)cc3C(=O)N([C@@H](C)CO)C[C@H]2C)cc1	·	–	107	?	–	–	–
CO[C@H]1CC[C@@H]2CCN(C)C(=O)C[C@@H](c3ccccc3)CN(C)C(=O)c3cccc(C#N)c3OC[C@H]1O2	·	–	–	·	·	·	·
C[C@@H]1CCCCO[C@@H](CN(C)C(=O)c2ccncc2)[C@@H](C)CN([C@H](C)CO)C(=O)c2cc(NS(=O)(=O)c3cn(C)cn3)ccc2O1	–	–	–	·	·	·	·
CC(C)(C)OC(=O)NCCOCCOCCNc1ncnc2ccc(Br)cc12	·	–	·	·	·	·	·
C[C@@H]1CN([C@@H](C)CO)C(=O)c2cc(NC(=O)Cn3cnnn3)ccc2O[C@H]1CN(C)C(=O)NC1CCCCC1	–	–	–	·	·	·	·
CCCC#Cc1ccc2c(c1)O[C@H](CN(C)Cc1ccc3c(c1)OCO3)[C@@H](C)CN([C@@H](C)CO)S2(=O)=O	·	–	–	·	·	·	·
Cc1noc(C)c1NC(=O)N1C[C@H](O)COC[C@H]2O[C@H](CC(=O)NCC3CC3)CC[C@@H]21	·	–	–	·	·	·	·
